BRCA1 expr act: activators of BRCA1 expression. MCF7-BRCA1-FFLuc reporter, luminescence, 48 h; response scale: scaled: vehicle 0%, 10 µM genistein 100%. Potency, µM (highest dose often 46.1 µM), for inactives: top-dose activation, hits mostly activators. 1.1% of 380,000 active; also: nearly all actives have a fitted effect of over 80% in size
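MCF7-BRCA1-FFLuc cells, 2000/well in phenol-red-free MEM, attached 2 h then treated 48 h at 37 C. Luciferase luminescence read 15 min after reagent; normalized to genistein maximum activation (10microM) and DMSO, concentration-response fitted.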
EPAC2 antagonist: antagonists of human EPAC2 | Q8WZA2 | EPAC2 GEF exchange of Rap1B-BODIPY-GDP, fluorescence | Potency, µM (titrated, usually from 114 µM), without a hit: at the highest dose activity, negative = inhibition, usual class: inhibitors | 0.18% of 360,000 active; also: % is scaled to controls: 0 for no effect and ±100 for the full control effect; nearly all actives have a fitted effect of over 45% in size
EPAC1 antag: antagonists of human EPAC1; O95398; AID 720709; EPAC1 GEF assay, Rap1b-BODIPY-GDP exchange fluorescence; 0.14% of 360,000 active; Potency, µM (titrated, usually from 115 µM), for inactives: top-dose activity change, negative = inhibition, usual class: inhibitors;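 also: plate controls were vehicle for no effect and positive control for full effect; nearly all actives have a fitted effect of over 50% in size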
RGS4 inhibitor: human RGS4 inhibition; P49798; Transcreener GDP fluorescence polarization, RGS4-accelerated GTP hydrolysis; Potency, µM (titrated, usually from 114 µM), for the others: top-dose activity change, negative = inhibition, hits mostly inhibitors; 0.039% of 390,000 active; AID 504845; also: % is scaled to controls: 0 for no effect and ±100 for the full control effect; nearly all actives have a fitted effect of over 75% in size
Target sequence (P49798 whole entry, looked up): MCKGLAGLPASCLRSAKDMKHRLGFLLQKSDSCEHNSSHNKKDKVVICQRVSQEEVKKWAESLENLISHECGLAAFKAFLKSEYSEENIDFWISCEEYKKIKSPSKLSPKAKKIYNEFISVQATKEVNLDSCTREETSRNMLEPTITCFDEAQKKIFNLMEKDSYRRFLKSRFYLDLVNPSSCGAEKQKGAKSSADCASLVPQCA
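MLSMR compounds (23 nl, pin-transferred) preincubated 10 min at room temperature with a 500nM (2x) first reagent, then RGS4 at 900nM (2x) plus Transcreener GDP mix added; fluorescence polarization (620/688 nm) read before and after 90 min at 30 °C.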
EPAC2 agonist: activates human EPAC2 exchange factor; Q8WZA2; Potency, µM (highest dose often 154 µM), without a hit: top-dose activation, hits mostly activators; 0.079% of 360,000 active; EPAC2 activation, biochemical qHTS; response scale: 100% = 6.5 mM cAMP response; also: nearly all actives have a fitted effect of over 50% in size
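In this primary screen, activation is scored as increased exchange of BODIPY-GDP from Rap1B by 100 nM EPAC2, with 50 uM GDP as competitor. Signal is normalized to the 6.5 mM cAMP agonist control.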
EPAC1 ag: activates human EPAC1 exchange factor; O95398; EPAC1 agonist qHTS, biochemical assay; response scale: 100% = response to 6.5 mM cAMP; Potency, µM (top dose mostly 154 µM), for the others: at the highest dose activation, actives largely listed as activators; 0.073% of 360,000 active; also: nearly all actives have a fitted effect of over 60% in size
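Fluorescent GDP-exchange assay: 100 nM EPAC1 with 250 nM Rap1B preloaded with BODIPY-GDP and 50 uM GDP; compounds tested as concentration series, 5 min at room temperature, then read every 5 min for 30 min (ex 480/em 540 nm); normalized to 6.5 mM cAMP.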
An asterisk follows results filed as active; [ ] = remark or other dose. Rows were chosen to be rich in hits. Some 1.3% of all compounds tested hit in one or more screens of this group. Calls follow the shape of the dose curve; as a rule, active = well fitted curve in the direction sought with a large enough effect; inconclusive = small, poorly fitted or top-dose-only effect, or another doubt; inactive = no such curve, though single readings can be large; an effect the other way counts as inactive or inconclusive. Potency is read from the fitted curve at half-maximal effect.

Screening COc1ccccc1CNC(=O)Cc1ccccc1 returned BRCA1 expr act 11µM*, EPAC2 antagonist 6%, EPAC1 antag 10%, RGS4 inhibitor -9%, EPAC2 agonist 5% and EPAC1 ag -2%.
For Cc1ccc2oc(-c3ccccc3)nc2c1 the results were BRCA1 expr act inconclusive, EPAC2 antagonist 22%, EPAC1 antag 11%, RGS4 inhibitor -5%, EPAC2 agonist 10% and EPAC1 ag 5%.
For Cc1ccccc1-c1nc(Cc2ccccc2)no1 the results were BRCA1 expr act 10µM*, EPAC2 antagonist -4%, EPAC1 antag -17%, RGS4 inhibitor 7%, EPAC2 agonist 7% and EPAC1 ag 3%.
Screening CCOC(=O)C1=C(C)NC(=O)CC1c1ccccc1OC (configuration not stated) returned BRCA1 expr act 6%, EPAC2 antagonist -2%, EPAC1 antag 12%, RGS4 inhibitor -9%, EPAC2 agonist -5% and EPAC1 ag -5%.
Cc1cccc(C)c1OCCn1nnc2ccccc21 was read as BRCA1 expr act 11%, EPAC2 antagonist 5%, EPAC1 antag 8%, RGS4 inhibitor -22%, EPAC2 agonist 8% and EPAC1 ag -7%.
For O=C(Nc1ccccc1O)c1ccc(NC(=O)C2CC2)cc1 the results were BRCA1 expr act 1.8µM*, EPAC2 antagonist -8%, EPAC1 antag -5%, RGS4 inhibitor -23%, EPAC2 agonist 2% and EPAC1 ag -19%.
Oc1ccc(C2=Nn3c(nnc3-c3ccco3)SC2)cc1O was read as BRCA1 expr act -68%, EPAC2 antagonist inconclusive, EPAC1 antag 45µM*, RGS4 inhibitor -3%, EPAC2 agonist 28% and EPAC1 ag -1%.
`CN1c2ccccc2C(C)(C)C12C=Nc1c(cc(N3CCOCC3)c3ccccc13)O2` (configuration not stated) gave BRCA1 expr act -58%, EPAC2 antagonist -25%, EPAC1 antag 89µM*, RGS4 inhibitor -15%, EPAC2 agonist 4% and EPAC1 ag 10%.
For Cn1cc(C2NC(=O)c3ccccc3N2)c2ccccc21 (configuration not stated) the results were BRCA1 expr act -52%, EPAC2 antagonist 9%, EPAC1 antag 7%, RGS4 inhibitor 2%, EPAC2 agonist 0% and EPAC1 ag 4%.
COc1cccc(/C=N/Nc2nc3ccccc3[nH]2)c1O was read as BRCA1 expr act -67%, EPAC2 antagonist 46%, EPAC1 antag 11%, RGS4 inhibitor -2%, EPAC2 agonist 5% and EPAC1 ag 7%.
Screening COc1ccccc1CCC(=O)OCC(=O)Nc1cc(C)nn1-c1ccccc1 returned BRCA1 expr act -9%, EPAC2 antagonist 2%, EPAC1 antag -11%, RGS4 inhibitor 9%, EPAC2 agonist 6% and EPAC1 ag 100µM*.
O=C(Nc1ccccc1)c1ccc(Br)o1 was read as BRCA1 expr act 2%, EPAC2 antagonist 7%, EPAC1 antag -6%, RGS4 inhibitor 4%, EPAC2 agonist 8% and EPAC1 ag -5%.
O=C(OC(c1ccccc1)c1nccc2ccccc12)c1cccc([N+](=O)[O-])c1 (configuration not stated) was read as BRCA1 expr act 7.1µM*, EPAC2 antagonist -5%, EPAC1 antag -7%, RGS4 inhibitor 9%[11.4 µM], EPAC2 agonist 14% and EPAC1 ag 4%.
Screening C/C(=N\OCc1ccc(C#N)cc1)c1ccc(S(=O)(=O)N(C)C)cc1 returned BRCA1 expr act 7.1µM*, EPAC2 antagonist -6%, EPAC1 antag 6%, RGS4 inhibitor 19%, EPAC2 agonist 9% and EPAC1 ag 13%.
